Records with an inconclusive call do not appear. Active and inactive are the calls of the source. Unless noted, calls come from the whole dose curve; as a rule, active = well fitted curve in the direction sought with a large enough effect in the repeat runs; inconclusive = weak or mixed curves; inactive = no such curve, though single readings can be large; an effect the other way counts as inactive or inconclusive.
Columns and labels:
[1] = qHTS assay to identify small molecule agonists of the RXR signaling pathway - cell viability counter screen (AID 1159529); note: nearly all actives have a fitted effect of over 50% in size; note: potency is the fitted concentration of half-maximal effect
Method in brief: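 Tox21 10K compounds were tested for cytotoxicity against GeneBLAzer RXR-alpha HEK 293T cells grown in 2% charcoal-stripped FBS. Exposure lasted 16 hr at 37 C, 5% CO2; viability read by CellTiter-Glo luminescence.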

[2] = qHTS assay to identify small molecule antagonists of the retinoic acid receptor (RAR) signaling pathway (AID 1159552; note: nearly all actives have a fitted effect of over 50% in size)
Method in brief: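 Overnight-plated C3RL4 reporter cells get compound, then retinol to 1 uM final; plates sit 6 hr at 37 C, 5% CO2. A luciferase reagent is added and light output recorded after 30 min at room temperature.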

[3] = qHTS assay to identify small molecule agonists of the retinoic acid receptor (RAR) signaling pathway (AID 1159553)
Method in brief: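 Compounds dissolved in DMSO were pinned onto C3RL4 cells seeded the previous day, and plates were held 6 hr at 37 C. RARE-driven luciferase output was then read by luminescence.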

[4] = qHTS assay to identify small molecule antagonists of the estrogen related receptor (ERR) signaling pathway from Tox21 library - cell viability counter screen (AID 1224834); note: nearly all actives have a fitted effect of over 30% in size
Method in brief: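 In this quantitative HTS format, ERR cells receive compounds in DMSO and are incubated for 17.5 h at 37 C. Live-cell protease activity is then detected with CellTiter-Fluor.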

[5] = biological target: Luciferin 4-monooxygenase (Photinus pyralis) (UniProt P08659); assay: qHTS assay to identify small molecule inhibitors of firefly luciferase (AID 1224835); note: nearly all actives have a fitted effect of over 25% in size; note: potency is the fitted concentration of half-maximal effect
Sequence of Luciferin 4-monooxygenase (Photinus pyralis) (P08659 whole entry, looked up): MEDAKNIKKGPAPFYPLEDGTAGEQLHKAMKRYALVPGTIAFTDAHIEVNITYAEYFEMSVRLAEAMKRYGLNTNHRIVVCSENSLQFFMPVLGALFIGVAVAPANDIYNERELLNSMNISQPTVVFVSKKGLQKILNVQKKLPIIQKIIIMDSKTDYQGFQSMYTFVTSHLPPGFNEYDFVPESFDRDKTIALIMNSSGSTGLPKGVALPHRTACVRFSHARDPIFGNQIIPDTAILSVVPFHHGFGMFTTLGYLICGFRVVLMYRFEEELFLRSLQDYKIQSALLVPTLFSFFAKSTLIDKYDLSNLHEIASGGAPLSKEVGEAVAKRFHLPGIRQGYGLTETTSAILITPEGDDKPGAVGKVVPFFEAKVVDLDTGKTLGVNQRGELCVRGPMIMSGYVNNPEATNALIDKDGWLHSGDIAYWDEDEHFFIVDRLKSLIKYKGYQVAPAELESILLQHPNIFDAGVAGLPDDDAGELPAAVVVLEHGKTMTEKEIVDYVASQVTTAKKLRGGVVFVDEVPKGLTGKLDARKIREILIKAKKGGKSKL
Method in brief: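 Quantitative HTS format; KM concentrations of both substrates. Purified P. pyralis FLuc activity quantified from luminescence images.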

[6] = qHTS assay to identify small molecule agonists of the constitutive androstane receptor (CAR) signaling pathway - cell viability counter screen (AID 1224836); note: nearly all actives have a fitted effect of over 45% in size; note: potency is the fitted concentration of half-maximal effect
Method in brief: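 Fluorescence from CellTiter-Fluor indicates live cells after 23 h exposure. The human hepatoma line expresses hCAR and a CYP2B6-2.2kb reporter. Incubation medium contains 0.75 uM PK11195 (final).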

[7] = qHTS assay to identify small molecule antagonists of the constitutive androstane receptor (CAR) signaling pathway - cell viability counter screen (AID 1224837); note: series mostly up to about 92 µM; nearly all actives have a fitted effect of over 45% in size
Method in brief: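 In quantitative HTS format, compounds at 15 concentrations were applied to HepG2 cells double-transfected with hCAR and CYP2B6-2.2kb under 50 nM CITCO stimulation; live-cell protease activity was read after 23 hr via CellTiter-Fluor.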

[8] = biological target: Nuclear receptor subfamily 1 group I member 3 (Homo sapiens) (UniProt Q14994); assay: qHTS assay to identify small molecule antagonists of the constitutive androstane receptor (CAR) signaling pathway (AID 1224838); note: nearly all actives have a fitted effect of over 40% in size; note: potency is the fitted concentration of half-maximal effect
Sequence of Nuclear receptor subfamily 1 group I member 3 (Homo sapiens) (Q14994 whole entry, looked up): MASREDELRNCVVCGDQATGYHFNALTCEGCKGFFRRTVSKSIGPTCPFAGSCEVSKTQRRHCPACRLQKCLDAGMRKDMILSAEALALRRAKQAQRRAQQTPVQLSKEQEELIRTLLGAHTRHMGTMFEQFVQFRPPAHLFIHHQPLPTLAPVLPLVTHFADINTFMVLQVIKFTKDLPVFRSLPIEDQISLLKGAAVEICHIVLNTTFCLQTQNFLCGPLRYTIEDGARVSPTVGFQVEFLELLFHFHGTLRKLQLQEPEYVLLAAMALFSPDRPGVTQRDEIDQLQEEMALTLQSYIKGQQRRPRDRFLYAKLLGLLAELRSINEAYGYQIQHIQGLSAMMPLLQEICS
Method in brief: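 CITCO-stimulated (50 nM final) HepG2 cells stably transfected with hCAR and CYP2B6-2.2kb luciferase were exposed to compounds at 15 concentrations for 24 h at 37 C/5% CO2. A luciferase reagent was added and luminescence recorded after 30 min.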

[9] = biological target: Nuclear receptor subfamily 1 group I member 3 (Homo sapiens) (UniProt Q14994); assay: qHTS assay to identify small molecule agonists of the constitutive androstane receptor (CAR) signaling pathway (AID 1224839); note: nearly all actives have a fitted effect of over 15% in size; note: potency is the fitted concentration of half-maximal effect
Method in brief: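 Stable hCAR/CYP2B6-2.2kb HepG2 line in DMEM with 10% FBS; compounds (15 concentrations) and 0.75 uM PK11195 final, 24 h at 37 C/5% CO2, then ONE-Glo luminescence after 30 min.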

[10] = biological target: Thyrotropin receptor (Homo sapiens) (UniProt P16473); assay: qHTS assay to identify small molecule agonists of the thyroid stimulating hormone receptor (TSHR) signaling pathway (AID 1224843; calls by dose curve; note: nearly all actives have a fitted effect of over 45% in size)
Sequence of Thyrotropin receptor (Homo sapiens) (P16473 whole entry, looked up): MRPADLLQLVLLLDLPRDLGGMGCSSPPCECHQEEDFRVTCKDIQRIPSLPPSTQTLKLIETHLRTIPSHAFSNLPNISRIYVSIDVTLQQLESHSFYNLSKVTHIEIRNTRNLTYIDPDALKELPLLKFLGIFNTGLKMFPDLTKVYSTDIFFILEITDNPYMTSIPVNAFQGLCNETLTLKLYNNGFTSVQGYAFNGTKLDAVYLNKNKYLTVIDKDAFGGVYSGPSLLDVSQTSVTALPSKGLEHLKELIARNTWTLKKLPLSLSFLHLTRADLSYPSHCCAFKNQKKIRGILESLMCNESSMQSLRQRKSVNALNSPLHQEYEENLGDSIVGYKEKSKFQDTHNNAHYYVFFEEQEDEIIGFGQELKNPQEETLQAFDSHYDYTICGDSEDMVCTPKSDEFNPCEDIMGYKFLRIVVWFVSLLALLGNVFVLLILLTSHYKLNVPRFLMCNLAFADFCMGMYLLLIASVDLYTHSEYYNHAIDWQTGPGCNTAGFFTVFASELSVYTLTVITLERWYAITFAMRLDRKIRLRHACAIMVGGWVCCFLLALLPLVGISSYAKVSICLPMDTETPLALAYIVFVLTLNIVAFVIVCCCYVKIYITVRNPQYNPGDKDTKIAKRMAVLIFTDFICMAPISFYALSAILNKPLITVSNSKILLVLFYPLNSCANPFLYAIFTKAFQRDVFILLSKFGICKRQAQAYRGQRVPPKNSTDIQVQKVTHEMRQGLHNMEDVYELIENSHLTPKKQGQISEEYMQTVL
Method in brief: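 Compounds are titrated over 15 concentrations, in triplicate, onto TSHR-HEK293 cells seeded at 800/well. Plates sit 30 min at room temperature before cAMP-d2 and anti-cAMP cryptate are added; signal is read after a further hour.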

[11] = qHTS assay to identify small molecule antagonists of the retinoid acid receptor (RAR) signaling pathway - cell viability counter screen (AID 1159551); note: nearly all actives have a fitted effect of over 35% in size
Method in brief: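 Viability of C3RL4 cells is quantified from ATP by luminescence after 6 h treatment at 37 C with compounds and 1 uM retinol.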

[12] = qHTS assay to identify small molecule antagonists of the estrogen related receptor signaling pathway with the pleiotropic PPARgamma coactivator (PGC) from Tox21 10K library - cell viability counter screen (AID 1224840; active = well fitted cell-killing curve with a large enough effect in the repeat runs, not every such curve was filed as active; note: nearly all actives have a fitted effect of over 40% in size)
Method in brief: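 Viability counter screen, PGC/ERR cells: 17.5 h compound exposure at 37 C, CellTiter-Fluor fluorescence endpoint.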

[13] = qHTS assay to identify small molecule antagonists of the estrogen related receptor signaling pathway with the pleiotropic PPARgamma coactivator (PGC) from Tox21 10K library (AID 1224841; call rule not given here; note: actives are mostly falling curves and most rising ones were filed inactive; nearly all actives have a fitted effect of over 50% in size; note: potency is the fitted concentration of half-maximal effect)
Method in brief: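 In the PGC/ERR line, DMSO solutions of test chemicals are pin-delivered to 2,000 cells/well six hours after dispensing. Following eighteen hours' incubation, One-Glo reagent is added and luminescence recorded.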

[14] = qHTS assay to identify small molecule agonists of the estrogen related receptor signaling pathway with the pleiotropic PPARgamma coactivator (PGC) from Tox21 10K library (AID 1224842); note: nearly all actives have a fitted effect of over 15% in size
Method in brief: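 PGC/ERR reporter cells (NTP line) were seeded 2,000 per well, rested 6 h at 37 C/5% CO2, then pin-dosed with compounds in DMSO for 18 h at 37 C; luciferase read by One-Glo luminescence after 30 min at room temperature.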

[15] = qHTS assay to identify small molecule antagonists of the estrogen related receptor (ERR) signaling pathway - cell viability counter screen (AID 1224818); note: series mostly up to about 46 µM
Method in brief: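 Cytotoxicity check run alongside the ERR antagonist screen: cells exposed to test compounds 17.5 h at 37 C, viability taken as CellTiter-Fluor fluorescence intensity.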

[16] = qHTS assay to identify small molecule antagonists of the estrogen related receptor (ERR) signaling pathway (AID 1224819; note: series mostly up to about 46 µM; nearly all actives have a fitted effect of over 50% in size)
Method in brief: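 ERR reporter cells were plated at 2,000 cells/well and left 6 h at 37 C/5% CO2 before pin-tool transfer of compounds in DMSO. After 18 h at 37 C, One-Glo was added and luminescence was read 30 min later at room temperature.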

[17] = qHTS assay to identify small molecule agonists of the estrogen related receptor (ERR) signaling pathway (AID 1224820)
Method in brief: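 After 6 h plating (2,000 cells/well) and 18 h compound treatment at 37 C, ERR cells were lysed with One-Glo and luminescence read after 30 min at room temperature.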

[18] = tested on: estrogen-related receptor alpha (ERRalpha) with PGC-1alpha coactivator, human; assay: qHTS assay to identify small molecule antagonists of the estrogen related receptor signaling pathway with the pleiotropic PPARgamma coactivator (PGC) (AID 1224821; calls by dose curve)
Method in brief: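 Luminescence from One-Glo luciferase reagent (30 min, room temperature) measured after 18 h compound treatment at 37 °C. Cells carry the PGC/ERR reporter and were seeded 6 h prior to dosing.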

[19] = qHTS assay to identify small molecule antagonists of the estrogen related receptor signaling pathway with the pleiotropic PPARgamma coactivator (PGC) cell viability counter screen (AID 1224822; note: series mostly up to about 46 µM)
Method in brief: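 Viable cell signal (CellTiter-Fluor, 30 min, 37 C/5% CO2) was measured in PGC/ERR cells after a 17.5 h compound incubation.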

[20] = qHTS assay to identify small molecule agonists of the estrogen related receptor signaling pathway with the pleiotropic PPARgamma coactivator (PGC) (AID 1224823)
Method in brief: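 Luminescence from One-Glo reagent (30 min, room temperature) was read after 18 h compound treatment at 37 C of PGC/ERR cells plated 6 h beforehand; compounds delivered in DMSO by pin tool.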

Measured: Potency

Cn1c(N)nc2nc[nH]c2c1=O
inactive: [1] | [2] | [3] | [4] | [5] | [6] | [7] | [9] | [10]
active: [8] 48 µM

CCCCOC(=O)c1ccccc1C(=O)OCC(CC)CCCC (stereo not drawn)
inactive: [1] | [11] | [4] | [5] | [6] | [8] | [9] | [12] | [10]

CC1(C)[C@H]2CC[C@]1(C)[C@H](O)C2
inactive: [1] | [11] | [4] | [5] | [6] | [7] | [10]

Cc1ccccc1N=Nc1ccc(N=Nc2c(O)ccc3ccccc23)c(C)c1
inactive: [1] | [11] | [4] | [6] | [7] | [12] | [13] | [14] | [10]

Nc1ccc(C(=O)N2CC3CC(CN(Cc4ccccc4)C3)C2)cc1
inactive: [1] | [2] | [3] | [4] | [5] | [6] | [7] | [9] | [12] | [14] | [10]

CCCCCCCCCCCCCCC1CO1 (stereo not drawn)
inactive: [1] | [2] | [3] | [4] | [5] | [6] | [7] | [12] | [10]

CCCCCCCCN(C)C
inactive: [1] | [2] | [3] | [4] | [5] | [6] | [7] | [12] | [13] | [14] | [10]

Cc1cccc(Oc2ccccc2)c1
active: [1] 1.9 µM | [13] 53.1 µM
inactive: [11] | [5] | [6] | [8] | [9] | [12] | [14] | [10]

CCOC(=O)CC(=O)c1cc(F)c(Cl)nc1Cl
inactive: [1] | [2] | [3] | [6] | [8] | [9] | [12]
active: [5] 40.9 µM

Cc1cccc(C(C)(C)C)c1O
inactive: [1] | [2] | [3] | [4] | [5] | [6] | [7] | [9] | [12]

O=S1(=O)c2cccc3cccc(c23)N1CCCN1CCN(c2ccc(F)cc2)CC1
active: [9] 26.6 µM
not listed: [11] | [15] | [16] | [17] | [18] | [19] | [20]
inactive: all other assays above

O=C1CCCCCO1
inactive: [1] | [2] | [3] | [4] | [5] | [6] | [7] | [8] | [9] | [12] | [10]

CCCCCC/C=C/C=O
not listed: [10] | [11] | [15] | [16] | [17] | [18] | [19] | [20]
inactive: all other assays above

CC(C)=CCCC(C)CC=O (stereo not drawn)
inactive: [1] | [11] | [5] | [6] | [7] | [10]

C=CC(C)(CCC=C(C)C)OC(=O)c1ccccc1 (stereo not drawn)
inactive: [1] | [2] | [3] | [4] | [5] | [6] | [12] | [10]

CCCCCCCCCC=O
inactive: [1] | [11] | [5] | [6] | [7] | [12] | [10]

O=C1[C@H](CC[C@H](O)c2ccc(F)cc2)[C@@H](c2ccc(O)cc2)N1c1ccc(F)cc1
inactive: [1] | [2] | [3] | [5] | [6] | [7] | [9] | [12] | [10]
active: [13] 26.6 µM

COCCCCCCCCOCCC[Si](C)(O[Si](C)(C)C)O[Si](C)(C)C
active: [8] 48.6 µM
inactive: [1] | [11] | [5] | [9]

O=C(c1ccc(O)cc1)c1ccc(O)cc1
inactive: [1] | [2] | [3] | [4] | [6] | [7] | [8] | [12] | [13] | [10]

CCCc1ccccc1
not listed: [4] | [11] | [15] | [16] | [17] | [18] | [19] | [20]
inactive: all other assays above

COc1ccc2[nH]c(S(=O)Cc3ncc(C)c(OC)c3C)nc2n1 (stereo not drawn)
inactive: [1] | [11] | [5] | [6] | [7] | [8] | [12]
active: [9] 26.6 µM

CCCCCCCCC(CO)CCCCCC (stereo not drawn)
not listed: [11] | [14] | [15] | [16] | [17] | [18] | [19] | [20]
inactive: all other assays above

Cc1ccccn1
inactive: [1] | [2] | [3] | [4] | [6] | [7] | [9] | [12] | [13]

CC(C)c1ccccc1C(C)C
inactive: [1] | [11] | [4] | [6] | [12]

CCOC(=O)CC(C)C
inactive: [1] | [11] | [4] | [5] | [6] | [9] | [12] | [10]

Cc1ccc(C(=O)C(C)CN2CCCCC2)cc1 (stereo not drawn)
not listed: [11] | [14] | [15] | [16] | [17] | [18] | [19] | [20]
inactive: all other assays above

CC(=O)OCCc1ccccc1
inactive: [1] | [2] | [3] | [4] | [5] | [6] | [7] | [9] | [12] | [10]

NC(N)=N/N=C/c1c(Cl)cccc1Cl
active: [6] 23.7 µM
not listed: [4] | [7] | [10] | [11] | [14]
inactive: all other assays above

C#CCOC(=O)[C@@H](C)Oc1ccc(Oc2ncc(Cl)cc2F)cc1
inactive: [1] | [2] | [3] | [4] | [5] | [6] | [7] | [9] | [12] | [13] | [14]

CC1(C)CCC(C)(C)c2cc(NC(=O)c3ccc(C(=O)O)cc3)ccc21
inactive: [1] | [11] | [6] | [9] | [12] | [10]

CC(=O)CC(=O)c1ccccc1
active: [8] 10.9 µM
inactive: [1] | [2] | [3] | [4] | [5] | [9] | [13]

CN(c1nccc(=O)[nH]1)C1CCN(c2nc3ccccc3n2Cc2ccc(F)cc2)CC1
inactive: [1] | [2] | [3] | [4] | [5] | [6] | [7] | [8] | [9] | [12] | [10]

CCCCOCCOCCOCCOCCO
inactive: [1] | [11] | [4] | [5] | [6] | [10]
